According to PubChem BioAssay:
A number with no mark means an inactive call. Active and inactive are the calls of the source.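 How the source made its calls: active means mean inhibition above 46.5%, the solvent-only control mean plus 3 SD; inactive means the rest.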

These compounds were tested against Nuclear receptor coactivator 2 (Homo sapiens) (UniProt Q15596) (assay: SRC2 coactivator transcriptional activity inhibitors, confirmation, cell-based, luminescence, HEK293, triplicate (AID 652008;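 further: 0% = DMSO-treated cells and 100% = Gossypol at 36 µM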)). Settings: HEK293 GAL4-SRC2 luciferase reporter, at 8.9 µM, stronger effect = higher value.
Chain of Nuclear receptor coactivator 2 (Homo sapiens) (Q15596 whole entry, looked up, the tested form may be a part): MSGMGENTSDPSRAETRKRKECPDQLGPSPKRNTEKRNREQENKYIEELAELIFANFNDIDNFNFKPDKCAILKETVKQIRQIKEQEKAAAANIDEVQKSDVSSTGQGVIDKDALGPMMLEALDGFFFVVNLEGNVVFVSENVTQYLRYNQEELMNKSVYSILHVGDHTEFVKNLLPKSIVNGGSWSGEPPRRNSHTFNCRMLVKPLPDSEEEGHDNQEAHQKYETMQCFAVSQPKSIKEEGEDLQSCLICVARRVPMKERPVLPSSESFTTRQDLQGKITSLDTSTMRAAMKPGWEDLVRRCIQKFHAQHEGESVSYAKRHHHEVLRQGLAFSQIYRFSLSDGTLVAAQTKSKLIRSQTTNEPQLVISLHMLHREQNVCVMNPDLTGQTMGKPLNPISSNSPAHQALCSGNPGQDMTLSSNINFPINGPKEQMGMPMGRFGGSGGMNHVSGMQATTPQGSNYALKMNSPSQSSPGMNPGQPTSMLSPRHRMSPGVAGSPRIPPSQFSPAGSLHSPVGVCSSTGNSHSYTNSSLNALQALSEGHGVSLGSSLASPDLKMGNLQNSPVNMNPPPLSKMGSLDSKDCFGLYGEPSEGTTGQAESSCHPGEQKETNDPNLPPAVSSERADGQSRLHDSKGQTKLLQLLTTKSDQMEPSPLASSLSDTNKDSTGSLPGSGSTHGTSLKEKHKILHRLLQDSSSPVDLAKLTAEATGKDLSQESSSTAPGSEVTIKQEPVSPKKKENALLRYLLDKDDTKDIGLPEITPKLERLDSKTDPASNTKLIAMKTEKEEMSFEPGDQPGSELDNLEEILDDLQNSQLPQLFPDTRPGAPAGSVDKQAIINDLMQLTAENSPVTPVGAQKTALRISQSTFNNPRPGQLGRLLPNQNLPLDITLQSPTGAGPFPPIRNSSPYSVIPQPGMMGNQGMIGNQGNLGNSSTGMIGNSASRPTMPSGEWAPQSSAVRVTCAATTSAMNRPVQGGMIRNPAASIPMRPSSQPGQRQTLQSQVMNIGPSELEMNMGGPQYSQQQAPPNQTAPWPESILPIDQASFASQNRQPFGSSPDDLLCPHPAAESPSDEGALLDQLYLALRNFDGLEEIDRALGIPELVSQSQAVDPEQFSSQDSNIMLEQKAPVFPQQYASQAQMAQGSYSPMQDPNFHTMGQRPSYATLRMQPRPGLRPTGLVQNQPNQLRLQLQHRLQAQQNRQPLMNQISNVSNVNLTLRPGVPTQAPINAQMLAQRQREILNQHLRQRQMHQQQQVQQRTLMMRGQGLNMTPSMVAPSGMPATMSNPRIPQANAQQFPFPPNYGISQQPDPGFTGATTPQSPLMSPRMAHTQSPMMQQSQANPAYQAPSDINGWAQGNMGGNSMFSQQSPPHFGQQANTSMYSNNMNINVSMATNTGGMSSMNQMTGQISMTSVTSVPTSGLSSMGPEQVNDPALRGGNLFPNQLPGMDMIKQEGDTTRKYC
Compound `COC(=O)C1=C(c2ccc(-c3ccccc3)c(F)c2)C[C@@H]2CC[C@H]1N2C(=O)NCc1ccc(F)cc1` has an inhibition of 2.93%.
In the case of `C=C1C(=O)O[C@H]2C[C@@H](C)[C@@H]3C=CC(=O)[C@@]3(C)C[C@H]12`, the inhibition is reported as 23%.
Work on `COc1ccc2c3c1O[C@H]1C(=O)CC[C@H]4[C@@H](C2)N(C)CC[C@]314` yielded an inhibition of -28.4%.
With `CN(Cc1cccc(-c2cccnc2)c1)C(=O)Oc1ccc([N+](=O)[O-])cc1` the inhibition was 49.7% (active).
`CCOP(=O)(OCC)c1cccc(OP(=O)(c2cccc([N+](=O)[O-])c2)c2cccc([N+](=O)[O-])c2)c1` gave an inhibition of -32.1%.
In the case of `CCN1CCN(S(=O)(=O)c2ccc(Cl)c(C(=O)Nc3ccc(C(=O)N(CC)CC)cc3)c2)CC1`, the inhibition is reported as 2.66%.
`C[C@@H]1O[C@@H](O[C@@H]2C=C3CC[C@@H]4C(CC[C@]5(C)[C@@H](c6ccc(=O)oc6)CC[C@]45O)[C@@]3(C)CC2)[C@H](O)[C@H](O)[C@H]1O` (some centres undefined) was tested, and the inhibition was 69.7% (active).
With `Cc1ccc(N2C(=O)NC(=O)C(CCc3ccccn3)(Cc3ccc(F)cc3)C2=O)cc1` (centres undefined) the inhibition was 7.3%.
Compound `NC(=O)c1c(Br)n(C2OC(CO)C(O)C2O)c2ncnc(N)c12` (centres undefined) has an inhibition of 35.3%.
For `CN1C(=O)C[N+]([O-])=C(c2ccccc2)c2cc(Cl)ccc21`, the inhibition was 0.34%.
With `CC1OC(OC2C=C3CCC4C(CCC5(C)C(c6ccc(=O)oc6)CCC45O)C3(C)CC2)C(O)C(OC2OC(CO)C(O)C(O)C2O)C1O` (centres undefined) the inhibition was 48.1% (active).
With `COC1=C(C)C(=O)C2=C(C1=O)C(CO)N1C(C#N)C3CC4C(C1C2N1CCOC41)N3C` (centres undefined) the inhibition was 57% (active).
`COC1C(O)C(C)OC(OC2CCC3(C)C(CCC4C3C(O)CC3(C)C(C5=CC(=O)OC5)CCC43O)C2)C1O` (centres undefined) was tested, and the inhibition was 22.7%.
`Cc1nc2cc(-c3cccc(F)c3)nn2c(C)c1CCC(=O)N1CCC2(CC1)OCCO2` was tested, and the inhibition was 40%.
Work on `Oc1ccc(-[n+]2c(-c3ccccc3)cc(-c3ccccc3)cc2-c2ccccc2)cc1` yielded an inhibition of 33.1%.
`O=[N+]([O-])c1ccc(N2CCCC(C(F)(F)F)C2)c2ccncc12` (centres undefined) showed an inhibition of 34.3%.
For `O=Cc1cn(Cc2ccc(F)cc2Cl)c2ccccc12`, the inhibition was 26.5%.
`COC(=O)C1=C(C(=O)OC)C2c3ccccc3C1c1ccccc12` was tested, and the inhibition was 2.05%.
`Cc1nc2cc(-c3ccc(Cl)cc3)nn2c(C)c1CCC(=O)N1CCC2(CC1)OCCO2` was tested, and the inhibition was 70.5% (active).
